Common to all, as to experiment: qHTS profiling for inhibitors of Plasmodium falciparum proliferation (AID 504749); further: nearly all actives have a fitted effect of over 60% in size
Conditions in all cases: P. falciparum in erythrocytes, SYBR Green DNA, 72 h; series mostly up to 28.7 µM
On the technique in general: Quantitative high-throughput screening tests each substance at several concentrations.

In experiment [1] the test system is CP256. Summed up: (§1)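 Each compound contacts P. falciparum-infected red blood cells for 72 h at 37 C; lysis buffer (Tris, EDTA, saponin, Triton X, SYBR Green I) is added and fluorescence measured next morning; values normalized to controls.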
The test system of experiment [2] is CP260. An outline of the steps:
as §1

For experiment [3], the system named is CP265. An outline of the steps: as §1
Experiment [4] concerns CP266. Summed up: as §1
Experiment [5] concerns CP268. Summed up: as §1
The test system of experiment [6] is CP269. Summed up:
as §1

The subject of experiment [7] is CP286. An outline of the steps: as §1
In experiment [8] the test system is CP291. An outline of the steps:
as §1

Experiment [9] relates to CP297. An outline of the steps: as §1
Experiment [10] relates to CP262. Summed up:
as §1

SMILES strings stand for the structures. Results filed as inconclusive are left out. Activity calls are given as the source filed them. The call rests on the fitted dose curve; in most records, active means well fitted inhibition curve with a large enough effect; inconclusive means small, poorly fitted or top-dose-only effect; inactive means flat fitted curve, though single readings scatter.
Potency means the concentration at half of the fitted maximal effect.

With `CC12CCC(C[N+](C)(CCC[N+](C)(C)C)C1)C2(C)C` (stereo not drawn), the Potency result in [1], in [2], in experiment [3], in experiment [4], in [5] and in experiment [6] was “inactive” in each case. Further, the Potency result in experiment [7], in experiment [8] and in experiment [9] was “inactive” in each case.

Consider `CCCCCCCCCCCC(=O)N(CCO)CCO`, for which the Potency entry in experiment [1], in experiment [2], in experiment [3], in [4], in [6] and in experiment [7] was “inactive” throughout. The Potency entry in [8] and in experiment [9] was “inactive” throughout.

As for `COc1cc(NCCCC(C)N)c2ncccc2c1` (stereo not drawn), the Potency in experiment [1] was 4.47 µM (active); in [2] it was 8.91 µM (active); in experiment [10] it was 6.75 µM (active); in experiment [3], 8.91 µM (active); in [5] it was 6.75 µM (active); in experiment [6], 7.57 µM (active). For the same compound, the Potency was 1.41 µM (active) in experiment [7] and 8.49 µM (active) in [9].

On to `CC(C)C1=CC2=CC[C@@H]3[C@](C)(CCC[C@@]3(C)C(=O)O)[C@H]2CC1`, for which the Potency result in experiment [1], in [2], in experiment [10], in experiment [3] and in [7] was “inactive” each time.

`CCCCC(CC)CCC(CC(C)C)OS(=O)(=O)O` (stereo not drawn): the Potency result in [1], in [10], in experiment [3], in experiment [4], in experiment [5] and in experiment [6] was “inactive” throughout. The Potency entry in experiment [7], in [8] and in experiment [9] was “inactive” in each case.

Turning to `CN(Cc1ccccc1)Cc1ccccc1`, the Potency entry in experiment [1], in experiment [10], in experiment [3], in experiment [4], in experiment [5] and in experiment [6] was “inactive” each time. Further, the Potency result in [7], in [8] and in experiment [9] was “inactive” each time.

`CCCCC`: the Potency result in experiment [1], in experiment [2], in experiment [3], in experiment [4], in experiment [5] and in [6] was “inactive” in each case. In addition, the Potency entry in experiment [7], in experiment [8] and in experiment [9] was “inactive” throughout.

Turning to `CCN(CC)CCOc1ccc2nc(N(C)C)sc2c1`, the Potency entry in experiment [1], in experiment [2], in [3], in [4], in experiment [5] and in experiment [6] was “inactive” throughout. The Potency result in experiment [7], in experiment [8] and in [9] was “inactive” each time.

As for `C[C@@](Cc1ccc(O)c(O)c1)(NN)C(=O)O`, the Potency entry in experiment [1], in experiment [10], in experiment [3], in experiment [4], in experiment [5] and in [6] was “inactive” in each case. Besides, the Potency entry in [7], in experiment [8] and in experiment [9] was “inactive” throughout.

For the compound `CCCCCCOC(=O)c1cccnc1`, the Potency entry in [1], in experiment [2], in experiment [10], in experiment [3], in experiment [5] and in [6] was “inactive” each time. The Potency entry in [7], in experiment [8] and in [9] was “inactive” each time.

On to `CCN(CC)CCCC(C)Nc1cc(/C=C/c2ccccc2Cl)nc2cc(Cl)ccc12` (stereo not drawn), for which the Potency in [1] is 3.55 µM (active); in experiment [2], 2 µM (active); in [3], 2.82 µM (active); in experiment [5] it was 4.26 µM (active); in experiment [6], 3.38 µM (active); in experiment [7] it was 1.12 µM (active). The results for the Potency in experiment [8] and in experiment [9] were 2.13 µM (active) and 7.57 µM (active), respectively.

`C[C@H](N)C(=O)N[C@@H](C)P(=O)(O)O`: the Potency result in experiment [1], in experiment [10], in [3], in [4], in experiment [5] and in experiment [6] was “inactive” each time. Also, the Potency entry in [7], in experiment [8] and in [9] was “inactive” in each case.

As for `CC(=O)NCCCS(=O)(=O)O`, the Potency result in experiment [1], in experiment [10], in experiment [3], in [4], in experiment [5] and in experiment [6] was “inactive” in each case. The Potency result in experiment [7], in experiment [8] and in experiment [9] was “inactive” in each case.

With `Cc1cc(-c2ccc(N=Nc3ccc4c(S(=O)(=O)O)cc(S(=O)(=O)O)c(N)c4c3O)c(C)c2)ccc1N=Nc1ccc2c(S(=O)(=O)O)cc(S(=O)(=O)O)c(N)c2c1O`, the Potency result in experiment [1], in experiment [10], in experiment [3], in experiment [4], in experiment [5] and in experiment [6] was “inactive” each time. Moreover, the Potency result in [7], in experiment [8] and in experiment [9] was “inactive” each time.

Consider `O=P(O)(O)OP(=O)(O)O`, for which the Potency result in [1], in [2], in experiment [10], in experiment [4], in experiment [5] and in [6] was “inactive” each time. Also, the Potency entry in experiment [7], in [8] and in [9] was “inactive” each time.

As for `F[Si-2](F)(F)(F)(F)F`, the Potency result in [1], in experiment [2], in experiment [3], in [4], in experiment [5] and in experiment [6] was “inactive” throughout. Further, the Potency entry in [7], in experiment [8] and in experiment [9] was “inactive” each time.

Regarding `NC(=O)CC[C@@H]1NC(=O)[C@H](Cc2ccccc2)NC(=O)[C@H](Cc2ccc(O)cc2)NC(=O)[C@@H](N)CSSC[C@@H](C(=O)N2CCC[C@H]2C(=O)N[C@@H](CCCN=C(N)N)C(=O)NCC(N)=O)NC(=O)[C@H](CC(N)=O)NC1=O`, the Potency entry in [1], in experiment [10], in experiment [4], in experiment [5], in [6] and in experiment [7] was “inactive” throughout. For the same compound, the Potency result in [8] and in [9] was “inactive” each time. Further, the Potency in experiment [2] is 2.24 µM (active).

Turning to `C(=C\c1ccncc1)/c1ccccc1`, the Potency result in experiment [1], in experiment [2], in [3], in experiment [4], in experiment [5] and in [6] was “inactive” each time. Further, the Potency entry in experiment [7] and in [9] was “inactive” each time.

As for `CCCCC[C@H](O)/C=C/[C@H]1[C@H](O)CC(=O)[C@@H]1C/C=C\CCCC(=O)O`, the Potency result in experiment [1], in experiment [10], in experiment [3], in experiment [4], in [5] and in [6] was “inactive” each time. For the same compound, the Potency result in experiment [7], in [8] and in experiment [9] was “inactive” each time.

As for `Cc1cccc(Nc2ncccc2C(=O)O)c1C`, the Potency entry in [1], in experiment [10], in experiment [3], in [4], in experiment [5] and in experiment [6] was “inactive” each time. The Potency entry in experiment [7], in experiment [8] and in experiment [9] was “inactive” in each case.

Regarding `CN1CCc2c(c3ccccc3n2Cc2ccccc2)C1`, the Potency result in experiment [1], in experiment [2], in experiment [3], in [4], in [7] and in [8] was “inactive” in each case. Further, in experiment [9], the Potency result was “inactive”.

Take `CSc1nc2cc(Oc3cccc(Cl)c3Cl)c(Cl)cc2[nH]1`: the Potency in [1] is 1.78 µM (active); in experiment [2] it was 7.94 µM (active); in [3] it was 2 µM (active); in experiment [6], 12 µM (active); in [7] it was 10 µM (active); in [8], 8.49 µM (active). Moreover, the Potency in experiment [9] was 12 µM (active). Also, the Potency entry in [10] was “inactive”.

With `O=c1[nH]c(=O)n([C@H]2C[C@H](O)[C@@H](CO)O2)cc1/C=C/Br`, the Potency result in [1], in experiment [10], in [3], in experiment [4], in experiment [5] and in experiment [6] was “inactive” in each case. For the same compound, the Potency result in [7], in experiment [8] and in experiment [9] was “inactive” in each case.

Consider `CC(C)OC(=O)Nc1ccc2nc(-c3cscn3)[nH]c2c1`, for which the Potency result in experiment [1], in experiment [2], in experiment [10], in experiment [3], in experiment [5] and in experiment [7] was “inactive” in each case.

As to `CCCCC[C@H](O)/C=C/[C@@H]1[C@H]2C/C(=C/CCCC(=O)O)O[C@H]2C[C@H]1O`, the Potency entry in experiment [1], in experiment [10], in experiment [3], in experiment [4], in experiment [5] and in [6] was “inactive” throughout. Besides, the Potency entry in [7], in experiment [8] and in experiment [9] was “inactive” in each case.

`OCCOCCOCCO`: the Potency entry in [1], in experiment [2], in experiment [10], in experiment [3] and in experiment [7] was “inactive” in each case.

On to `CC[C@H]1OC(=O)[C@H](C)[C@@H](O[C@H]2C[C@@](C)(OC)[C@@H](O)[C@H](C)O2)C(C)[C@@H](O[C@@H]2O[C@H](C)C[C@H](N(C)C)[C@@H]2O)[C@](C)(OC)C[C@@H](C)C(=O)[C@H](C)[C@@H](O)[C@]1(C)O` (stereo partly drawn), for which the Potency was 1.26 µM (active) in experiment [1], 5.62 µM (active) in experiment [2] and 8.91 µM (active) in experiment [7]. Also, the Potency entry in experiment [3], in experiment [4], in experiment [5], in experiment [6] and in experiment [8] was “inactive” throughout.

For `OCC(O)CO`, the Potency result in [1], in experiment [2], in experiment [3], in experiment [4], in experiment [5] and in experiment [6] was “inactive” throughout. The Potency entry in [7], in experiment [8] and in experiment [9] was “inactive” in each case.

`CCC(C(=O)NC(N)=O)c1ccccc1` (stereo not drawn): the Potency result in experiment [1], in [10], in experiment [3], in experiment [4], in experiment [5] and in experiment [6] was “inactive” in each case. The Potency entry in [7], in experiment [8] and in [9] was “inactive” each time.

In the case of `CCOC(=O)c1c[nH]c2cc(OCC(C)C)c(OCC(C)C)cc2c1=O`, the Potency is 0.0708 µM (active) in experiment [1]; 0.0708 µM (active) in experiment [2]; 0.0891 µM (active) in experiment [3]; 0.135 µM (active) in [5]; 0.0708 µM (active) in experiment [7]; 0.0757 µM (active) in [8].
